{"source": "the antibiotic and cytotoxicity screens of Wong et al. (2023)", "note": "Hit rate of the full screen: of about 39,000 compounds, about 1,500 (3.8%) were called active. The sample holds actives, similar compounds and a random draw of the others, so the mix is not that of the screen."}
{"system": "HSkMC (human skeletal muscle cells)", "experiment": "cytotoxicity call (relative viability < 0.9)", "details": "10 µM"}
{"smiles": "O=C(C[C@@H]1CC[C@@H]2[C@H](COC[C@@H](O)CN2C(=O)c2ccc3c(c2)OCO3)O1)NCCN1CCCC1", "cytotoxicity call": "inactive"}
{"smiles": "C[C@H]1CN([C@@H](C)CO)C(=O)c2cccc(NC(=O)Nc3ccc4c(c3)OCO4)c2O[C@H]1CN(C)S(=O)(=O)c1cn(C)cn1", "cytotoxicity call": "inactive"}
{"smiles": "CO[C@H]1CN(C)C(=O)c2cc(NC(=O)NC3CCCCC3)ccc2OC[C@@H](C)N(CCc2ccccc2)C[C@@H]1C", "cytotoxicity call": "active"}
{"smiles": "C[C@@H]1CN([C@@H](C)CO)C(=O)Cc2cc(NS(=O)(=O)c3cccs3)ccc2O[C@H]1CN(C)Cc1ccc(Cl)c(Cl)c1", "cytotoxicity call": "inactive"}
{"smiles": "C[C@@H]1CN([C@H](C)CO)C(=O)Cc2cc(NC(=O)Nc3ccccc3)ccc2O[C@@H]1CN(C)Cc1ccc(C(F)(F)F)cc1", "cytotoxicity call": "active"}
{"smiles": "CC(C)(C)S(=O)N1Cc2cc(C(=O)NCc3ccc4c(c3)OCO4)nc(-c3cccc(C#CCC4CCCC4)c3)c2[C@H]1CCO", "note": "(some centres undefined)", "cytotoxicity call": "inactive"}
{"smiles": "C[C@@H]1CN([C@@H](C)CO)C(=O)c2cccc(NC(=O)CCCCCC(=O)Nc3ccccc3N)c2O[C@H]1CN(C)S(=O)(=O)c1cn(C)cn1", "cytotoxicity call": "inactive"}
{"smiles": "COc1ccc(C#Cc2ccc3c(c2)[C@]2(C(=O)N3)[C@H](c3ccccc3OCCO)N3[C@H](c4ccccc4)[C@H](c4ccccc4)OC(=O)[C@H]3[C@@H]2C(=O)O)cc1", "cytotoxicity call": "inactive"}
{"smiles": "C[C@@H]1CN([C@@H](C)CO)C(=O)Cc2cc(NC(=O)Nc3ccc(C(F)(F)F)cc3)ccc2O[C@@H]1CN(C)Cc1ccc(Oc2ccccc2)cc1", "cytotoxicity call": "active"}
{"smiles": "C[C@@H]1CN([C@H](C)CO)C(=O)Cc2cc(NC(=O)NC3CCCCC3)ccc2O[C@@H]1CN(C)Cc1ccc(Cl)c(Cl)c1", "cytotoxicity call": "active"}
{"smiles": "CCS(=O)(=O)Nc1ccc2c(c1)CC(=O)N2", "cytotoxicity call": "inactive"}
{"smiles": "O=C(C[C@@H]1CC[C@@H]2[C@H](COC[C@H](O)CN2C(=O)Nc2ccc(F)cc2)O1)NCCCN1CCOCC1", "cytotoxicity call": "inactive"}
{"smiles": "C[C@H](CO)N1C[C@H](C)[C@@H](CN(C)Cc2ccccc2C(F)(F)F)OCc2ccccc2-c2ccccc2C1=O", "cytotoxicity call": "inactive"}
{"smiles": "COc1ccc(CN(C)C[C@@H]2OCCCC[C@@H](C)Oc3ccc(NC(=O)Nc4ccccc4)cc3C(=O)N([C@H](C)CO)C[C@@H]2C)cc1", "cytotoxicity call": "inactive"}
{"smiles": "C[C@H](CO)N1C[C@H](C)[C@H](CN(C)C(=O)Nc2ccc3c(c2)OCO3)OCCCC[C@H](C)Oc2ccc(NC(=O)CCC(F)(F)F)cc2C1=O", "cytotoxicity call": "inactive"}
{"smiles": "C[C@H](CO)N1C[C@H](C)[C@H](CN(C)C(=O)C2CC2)Oc2ncc(-c3ccc(C(=O)N(C)C)cc3)cc2C1=O", "cytotoxicity call": "inactive"}
{"smiles": "CCN1C(=O)CN(CC(=O)O)C1=O", "cytotoxicity call": "inactive"}
{"smiles": "C[C@H](CO)N1C[C@H](C)[C@H](CN(C)Cc2ccc(Cl)c(Cl)c2)OCCCC[C@H](C)Oc2ccc(NC(=O)NC3CCCCC3)cc2C1=O", "cytotoxicity call": "inactive"}
{"smiles": "C[C@H](CO)N1C[C@H](C)[C@H](CN(C)S(=O)(=O)c2cn(C)cn2)Oc2cc(C#Cc3cccc(F)c3)ccc2S1(=O)=O", "cytotoxicity call": "inactive"}
{"smiles": "C[C@H]1CN([C@@H](C)CO)S(=O)(=O)c2ccc(C3=CCCCC3)cc2O[C@H]1CN(C)S(=O)(=O)c1cn(C)cn1", "cytotoxicity call": "inactive"}
{"smiles": "COc1ccc2cc3[n+](cc2c1OC)CCc1cc2c(cc1-3)OCO2.[Cl-]", "cytotoxicity call": "inactive"}
{"smiles": "COc1ccc(NC(=O)Nc2ccc3c(c2)C(=O)N([C@@H](C)CO)C[C@@H](C)[C@@H](CN(C)Cc2ccc(-c4ccccc4)cc2)O3)cc1", "cytotoxicity call": "inactive"}
{"smiles": "Cc1ccc(S(=O)(=O)N(C)C[C@H]2Oc3ncc(-c4ccncc4)cc3C(=O)N([C@H](C)CO)C[C@H]2C)cc1", "cytotoxicity call": "inactive"}
{"smiles": "COc1ccc(CN(C)C[C@H]2OCCCC[C@H](C)Oc3ccc(NC(=O)Nc4ccc(C(F)(F)F)cc4)cc3C(=O)N([C@H](C)CO)C[C@H]2C)cc1", "cytotoxicity call": "active"}
{"smiles": "Nc1ncnc2c1c(I)cn2[C@@H]1O[C@H](CO)[C@@H](O)[C@H]1O", "cytotoxicity call": "inactive"}
{"smiles": "C[C@@H]1CN([C@H](C)CO)C(=O)Cc2cc(NS(=O)(=O)c3ccc(F)cc3)ccc2O[C@H]1CN(C)Cc1ccc(Cl)c(Cl)c1", "cytotoxicity call": "inactive"}
{"smiles": "C[C@@H]1CCCCO[C@@H](CN(C)C(=O)Nc2ccccc2)[C@@H](C)CN([C@H](C)CO)C(=O)c2cc(NC(=O)Nc3ccc4c(c3)OCO4)ccc2O1", "cytotoxicity call": "inactive"}
{"smiles": "C[C@H](CCC(=O)NCCS(=O)(=O)O)[C@H]1CC[C@H]2[C@@H]3[C@H](O)C[C@@H]4C[C@H](O)CC[C@]4(C)[C@H]3C[C@H](O)[C@]12C", "cytotoxicity call": "inactive"}
{"smiles": "C[C@@H]1CN([C@H](C)CO)C(=O)c2cccc(NS(=O)(=O)c3cn(C)cn3)c2O[C@H]1CN(C)C(=O)Nc1ccc(F)cc1", "cytotoxicity call": "inactive"}
{"smiles": "C[C@@H]1CCCCO[C@H](CN(C)Cc2ccc3c(c2)OCO3)[C@@H](C)CN([C@@H](C)CO)C(=O)c2cc(NC(=O)Nc3ccc(C(F)(F)F)cc3)ccc2O1", "cytotoxicity call": "active"}
{"smiles": "CC(C)NC(=O)N(C)C[C@H]1Oc2cc(-c3ccccc3F)ccc2S(=O)(=O)N([C@H](C)CO)C[C@H]1C", "cytotoxicity call": "inactive"}
{"smiles": "C[C@H](CO)N1C[C@H](C)[C@@H](CN(C)C(=O)Nc2cccc3ccccc23)Oc2ccc(NS(=O)(=O)c3ccc(F)cc3)cc2CC1=O", "cytotoxicity call": "inactive"}
{"smiles": "C[C@H]1CN([C@@H](C)CO)C(=O)Cc2cc(NC(=O)Nc3ccc4c(c3)OCO4)ccc2O[C@@H]1CN(C)Cc1ccc(Cl)c(Cl)c1", "cytotoxicity call": "inactive"}
{"smiles": "CN1C(=O)c2cc(NC(=O)Cc3cccs3)ccc2OC[C@@H]2O[C@H](CC(=O)NCCCN3CCOCC3)CC[C@H]21", "cytotoxicity call": "inactive"}
{"smiles": "C[C@@H]1CN([C@@H](C)CO)C(=O)c2cc(NC(=O)c3ccncc3)ccc2O[C@@H](C)CCCCO[C@H]1CN(C)C(=O)Nc1ccc2c(c1)OCO2", "cytotoxicity call": "inactive"}
{"smiles": "OC[C@H]1O[C@@H](n2cnc3c(NCc4ccco4)ncnc32)[C@H](O)[C@@H]1O", "cytotoxicity call": "inactive"}
{"smiles": "C[C@H](CO)N1C[C@H](C)[C@H](CN(C)C(=O)Nc2ccccc2)OCCCC[C@H](C)Oc2ccc(NC(=O)Nc3cccc4ccccc34)cc2C1=O", "cytotoxicity call": "inactive"}
{"smiles": "C[C@@H]1CCCCO[C@H](CN(C)CC2CCCCC2)[C@@H](C)CN([C@@H](C)CO)C(=O)c2cc(NS(=O)(=O)c3cccs3)ccc2O1", "cytotoxicity call": "inactive"}
{"smiles": "Cc1ccc(S(=O)(=O)N(C)C[C@H]2Oc3ccc(NC(=O)C4CC4)cc3CC(=O)N([C@@H](C)CO)C[C@H]2C)cc1", "cytotoxicity call": "inactive"}
{"smiles": "COc1ccc(NC(=O)N(C)C[C@H]2Oc3c(NC(=O)Nc4ccc(C(F)(F)F)cc4)cccc3C(=O)N([C@@H](C)CO)C[C@@H]2C)cc1", "cytotoxicity call": "active"}
{"smiles": "C[C@H]1CN([C@@H](C)CO)C(=O)c2cccc(NC(=O)Nc3ccc(C(F)(F)F)cc3)c2O[C@@H]1CN(C)S(=O)(=O)c1ccc(Cl)cc1", "cytotoxicity call": "active"}
{"smiles": "C[C@@H]1CN([C@H](C)CO)C(=O)c2cc(NS(=O)(=O)c3ccccc3)ccc2O[C@@H](C)CCCCO[C@H]1CN(C)Cc1ccc(Cl)c(Cl)c1", "cytotoxicity call": "inactive"}
{"smiles": "C1CCN2CC3CC(CN4CCCCC34)C2C1.O=S(=O)(O)O", "note": "(centres undefined)", "cytotoxicity call": "inactive"}
{"smiles": "COc1ccc(CN(C)C[C@@H]2OCCCC[C@@H](C)Oc3ccc(NC(=O)Nc4cccc5ccccc45)cc3C(=O)N([C@@H](C)CO)C[C@@H]2C)cc1", "cytotoxicity call": "inactive"}
